Measurements published in the supplement of paper PMC11732987, “Enantioselective OTUD7B fragment discovery through chemoproteomics screening and high-throughput optimisation” (Communications Chemistry, 2025).

Columns and labels:
Test in all cases: log2 ratio of Biotin-Ahx-Ub-VS probe labelling (fragment/DMSO); higher = less target engagement (more negative = stronger competition), active = hit call of the paper (q ≤ 0.05, log2 ratio ≤ -1)
Details in all cases: compound concentration: 200 uM; treatment time: 3 h
USP42 = target: T1, USP42 (UniProt Q9H9J4)
T1 sequence (whole entry): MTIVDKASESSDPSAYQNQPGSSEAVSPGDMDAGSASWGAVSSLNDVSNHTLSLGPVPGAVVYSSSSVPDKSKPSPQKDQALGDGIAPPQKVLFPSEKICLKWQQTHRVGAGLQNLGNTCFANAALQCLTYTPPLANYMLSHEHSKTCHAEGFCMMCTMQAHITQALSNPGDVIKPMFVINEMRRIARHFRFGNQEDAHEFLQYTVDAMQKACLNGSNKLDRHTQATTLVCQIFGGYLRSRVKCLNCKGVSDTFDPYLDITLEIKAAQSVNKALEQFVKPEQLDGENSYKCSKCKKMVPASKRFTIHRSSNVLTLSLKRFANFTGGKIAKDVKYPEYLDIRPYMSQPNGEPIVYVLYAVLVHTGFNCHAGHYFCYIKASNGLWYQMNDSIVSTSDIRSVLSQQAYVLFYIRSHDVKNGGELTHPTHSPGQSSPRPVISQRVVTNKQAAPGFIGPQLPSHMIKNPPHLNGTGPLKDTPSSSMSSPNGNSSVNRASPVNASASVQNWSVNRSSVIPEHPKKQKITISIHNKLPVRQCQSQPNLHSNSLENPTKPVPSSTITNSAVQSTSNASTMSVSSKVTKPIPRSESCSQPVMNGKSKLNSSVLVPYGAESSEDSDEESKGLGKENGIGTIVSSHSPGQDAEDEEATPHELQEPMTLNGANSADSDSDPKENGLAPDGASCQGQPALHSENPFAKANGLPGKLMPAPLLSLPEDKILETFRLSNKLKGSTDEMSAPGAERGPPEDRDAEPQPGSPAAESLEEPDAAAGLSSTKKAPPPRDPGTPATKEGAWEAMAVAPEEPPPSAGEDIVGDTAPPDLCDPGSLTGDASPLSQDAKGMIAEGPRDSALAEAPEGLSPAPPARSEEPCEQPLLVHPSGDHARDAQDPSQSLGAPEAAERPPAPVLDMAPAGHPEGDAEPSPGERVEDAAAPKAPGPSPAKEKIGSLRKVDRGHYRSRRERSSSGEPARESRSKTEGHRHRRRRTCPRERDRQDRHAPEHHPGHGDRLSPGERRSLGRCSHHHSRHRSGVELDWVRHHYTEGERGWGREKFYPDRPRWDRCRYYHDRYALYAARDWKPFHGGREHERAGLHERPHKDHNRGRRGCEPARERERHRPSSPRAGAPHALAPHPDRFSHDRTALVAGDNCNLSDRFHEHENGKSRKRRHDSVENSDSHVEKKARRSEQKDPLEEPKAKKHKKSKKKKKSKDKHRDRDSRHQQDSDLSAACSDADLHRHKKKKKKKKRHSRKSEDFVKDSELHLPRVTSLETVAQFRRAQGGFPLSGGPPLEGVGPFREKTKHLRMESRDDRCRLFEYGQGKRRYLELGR
Summary of the method: (§1)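 Labelled DUBs from HEK293T lysate were NeutrAvidin-enriched, digested with LysC and trypsin, and run by diaPASEF LC-MS/MS. Before that, each 495 µg sample in Tris/CHAPS/IGEPAL buffer with protease inhibitors was treated in triplicate with fragment at 200 µM or vehicle for 3 h, then with Biotin-Ahx-Ub-VS at 0.5 µM final for 1 h. Values are average log2 ratios of fragment over vehicle by unpaired t-test, based on global-median-normalised Spectronaut label-free quantities from proteins with ≥2 unique peptides.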

USP46 = USP46 (UniProt P62068)
Chain of USP46 (P62068 whole entry): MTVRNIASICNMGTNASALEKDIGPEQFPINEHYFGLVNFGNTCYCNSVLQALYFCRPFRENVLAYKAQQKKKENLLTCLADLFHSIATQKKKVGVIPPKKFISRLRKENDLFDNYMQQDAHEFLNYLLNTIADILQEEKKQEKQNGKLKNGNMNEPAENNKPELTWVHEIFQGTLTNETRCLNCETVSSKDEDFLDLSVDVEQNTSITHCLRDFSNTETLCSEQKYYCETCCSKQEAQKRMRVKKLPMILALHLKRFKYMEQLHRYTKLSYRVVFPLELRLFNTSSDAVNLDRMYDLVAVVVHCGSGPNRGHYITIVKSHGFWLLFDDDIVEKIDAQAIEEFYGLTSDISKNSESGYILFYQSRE
Summary of the method: as §1

USP47 = target: T2, USP47 (UniProt Q96K76)
T2 sequence (whole entry): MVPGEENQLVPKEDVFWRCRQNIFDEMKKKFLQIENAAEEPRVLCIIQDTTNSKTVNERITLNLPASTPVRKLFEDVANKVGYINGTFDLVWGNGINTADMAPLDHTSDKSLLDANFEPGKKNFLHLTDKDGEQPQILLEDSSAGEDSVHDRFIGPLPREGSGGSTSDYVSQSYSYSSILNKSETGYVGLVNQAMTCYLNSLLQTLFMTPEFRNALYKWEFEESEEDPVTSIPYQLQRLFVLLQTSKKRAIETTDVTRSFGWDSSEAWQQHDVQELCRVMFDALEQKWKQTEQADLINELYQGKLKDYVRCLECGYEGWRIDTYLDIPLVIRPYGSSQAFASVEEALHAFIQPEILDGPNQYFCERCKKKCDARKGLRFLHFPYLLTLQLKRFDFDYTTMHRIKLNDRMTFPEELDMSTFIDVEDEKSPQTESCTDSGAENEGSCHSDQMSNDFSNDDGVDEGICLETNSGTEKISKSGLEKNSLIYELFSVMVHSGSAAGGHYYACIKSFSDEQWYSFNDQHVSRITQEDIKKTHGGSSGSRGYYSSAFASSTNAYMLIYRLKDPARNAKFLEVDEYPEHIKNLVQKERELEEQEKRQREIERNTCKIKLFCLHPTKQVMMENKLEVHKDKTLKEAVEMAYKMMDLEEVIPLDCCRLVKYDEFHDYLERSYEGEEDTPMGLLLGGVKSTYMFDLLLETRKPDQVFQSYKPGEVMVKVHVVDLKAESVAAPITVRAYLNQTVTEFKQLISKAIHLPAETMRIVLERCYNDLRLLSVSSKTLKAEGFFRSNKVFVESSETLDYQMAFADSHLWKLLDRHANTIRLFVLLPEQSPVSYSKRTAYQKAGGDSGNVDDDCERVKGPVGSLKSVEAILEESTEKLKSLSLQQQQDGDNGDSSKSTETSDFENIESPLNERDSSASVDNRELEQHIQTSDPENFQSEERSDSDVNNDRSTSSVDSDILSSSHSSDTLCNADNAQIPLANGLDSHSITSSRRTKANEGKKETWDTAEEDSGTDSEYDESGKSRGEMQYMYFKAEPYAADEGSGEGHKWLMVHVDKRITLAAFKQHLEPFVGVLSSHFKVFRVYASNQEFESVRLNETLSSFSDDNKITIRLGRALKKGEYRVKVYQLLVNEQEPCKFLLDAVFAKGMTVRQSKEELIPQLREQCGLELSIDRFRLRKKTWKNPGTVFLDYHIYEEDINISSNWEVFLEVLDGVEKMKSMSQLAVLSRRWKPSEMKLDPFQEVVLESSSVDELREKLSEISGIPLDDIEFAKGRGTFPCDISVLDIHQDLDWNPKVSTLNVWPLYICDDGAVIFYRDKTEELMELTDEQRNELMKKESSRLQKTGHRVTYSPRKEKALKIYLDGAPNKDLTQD
Summary of the method: as §1

USP48 = target: T3, USP48 (UniProt Q86UV5)
T3 sequence (whole entry): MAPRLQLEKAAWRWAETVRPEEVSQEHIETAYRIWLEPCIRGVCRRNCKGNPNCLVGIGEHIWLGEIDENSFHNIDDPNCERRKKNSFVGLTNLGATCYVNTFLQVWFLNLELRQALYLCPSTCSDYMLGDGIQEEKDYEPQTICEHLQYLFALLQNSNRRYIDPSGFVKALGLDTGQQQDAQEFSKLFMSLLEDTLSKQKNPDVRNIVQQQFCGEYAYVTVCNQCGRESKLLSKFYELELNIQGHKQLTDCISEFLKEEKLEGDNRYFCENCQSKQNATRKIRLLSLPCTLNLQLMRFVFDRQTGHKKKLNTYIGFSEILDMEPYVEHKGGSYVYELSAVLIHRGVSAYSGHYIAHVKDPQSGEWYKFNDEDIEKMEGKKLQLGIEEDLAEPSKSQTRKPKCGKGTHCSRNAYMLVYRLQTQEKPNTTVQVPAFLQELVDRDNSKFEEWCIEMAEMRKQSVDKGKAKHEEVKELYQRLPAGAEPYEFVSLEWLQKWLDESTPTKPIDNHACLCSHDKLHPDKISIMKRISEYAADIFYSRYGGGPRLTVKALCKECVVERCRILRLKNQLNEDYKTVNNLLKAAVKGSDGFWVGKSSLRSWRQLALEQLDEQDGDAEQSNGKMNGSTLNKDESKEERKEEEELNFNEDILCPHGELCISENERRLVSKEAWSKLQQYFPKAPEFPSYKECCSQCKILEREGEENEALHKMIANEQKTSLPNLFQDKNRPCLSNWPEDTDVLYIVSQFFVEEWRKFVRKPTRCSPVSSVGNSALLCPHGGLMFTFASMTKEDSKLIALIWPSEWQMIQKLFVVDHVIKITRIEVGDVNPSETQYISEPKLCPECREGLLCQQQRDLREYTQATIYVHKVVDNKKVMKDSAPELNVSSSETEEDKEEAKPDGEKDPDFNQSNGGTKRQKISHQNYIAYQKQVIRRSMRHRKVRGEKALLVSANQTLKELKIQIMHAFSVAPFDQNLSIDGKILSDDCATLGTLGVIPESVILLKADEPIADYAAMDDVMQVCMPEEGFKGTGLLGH
Summary of the method: as §1

USP5 = target: T4, USP5 (UniProt P45974)
T4 sequence (whole entry): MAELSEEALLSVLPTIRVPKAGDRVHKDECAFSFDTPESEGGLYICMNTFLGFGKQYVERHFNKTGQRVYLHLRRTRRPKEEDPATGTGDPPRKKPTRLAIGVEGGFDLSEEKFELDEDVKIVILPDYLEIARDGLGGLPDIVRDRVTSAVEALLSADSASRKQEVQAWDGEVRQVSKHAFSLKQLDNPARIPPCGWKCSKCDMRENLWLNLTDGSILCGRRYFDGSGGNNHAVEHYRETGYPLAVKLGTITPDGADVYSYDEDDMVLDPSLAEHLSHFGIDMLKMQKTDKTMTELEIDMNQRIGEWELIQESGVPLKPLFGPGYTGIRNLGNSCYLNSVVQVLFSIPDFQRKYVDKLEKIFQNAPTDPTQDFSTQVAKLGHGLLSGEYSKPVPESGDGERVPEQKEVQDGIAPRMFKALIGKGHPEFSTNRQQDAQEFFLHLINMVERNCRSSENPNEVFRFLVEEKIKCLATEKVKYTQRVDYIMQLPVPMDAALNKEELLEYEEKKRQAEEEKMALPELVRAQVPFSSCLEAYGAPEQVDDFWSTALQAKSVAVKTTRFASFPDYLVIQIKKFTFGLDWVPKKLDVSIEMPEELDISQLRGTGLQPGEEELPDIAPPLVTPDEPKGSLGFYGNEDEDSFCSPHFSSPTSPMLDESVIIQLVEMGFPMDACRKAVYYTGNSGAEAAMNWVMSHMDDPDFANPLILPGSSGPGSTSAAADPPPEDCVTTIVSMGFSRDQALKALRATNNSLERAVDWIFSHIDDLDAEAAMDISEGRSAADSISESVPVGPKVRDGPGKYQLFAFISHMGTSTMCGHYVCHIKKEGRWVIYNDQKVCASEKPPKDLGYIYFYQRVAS
Summary of the method: as §1

USP54 = USP54 (UniProt Q70EL1)
Chain of USP54 (Q70EL1 whole entry): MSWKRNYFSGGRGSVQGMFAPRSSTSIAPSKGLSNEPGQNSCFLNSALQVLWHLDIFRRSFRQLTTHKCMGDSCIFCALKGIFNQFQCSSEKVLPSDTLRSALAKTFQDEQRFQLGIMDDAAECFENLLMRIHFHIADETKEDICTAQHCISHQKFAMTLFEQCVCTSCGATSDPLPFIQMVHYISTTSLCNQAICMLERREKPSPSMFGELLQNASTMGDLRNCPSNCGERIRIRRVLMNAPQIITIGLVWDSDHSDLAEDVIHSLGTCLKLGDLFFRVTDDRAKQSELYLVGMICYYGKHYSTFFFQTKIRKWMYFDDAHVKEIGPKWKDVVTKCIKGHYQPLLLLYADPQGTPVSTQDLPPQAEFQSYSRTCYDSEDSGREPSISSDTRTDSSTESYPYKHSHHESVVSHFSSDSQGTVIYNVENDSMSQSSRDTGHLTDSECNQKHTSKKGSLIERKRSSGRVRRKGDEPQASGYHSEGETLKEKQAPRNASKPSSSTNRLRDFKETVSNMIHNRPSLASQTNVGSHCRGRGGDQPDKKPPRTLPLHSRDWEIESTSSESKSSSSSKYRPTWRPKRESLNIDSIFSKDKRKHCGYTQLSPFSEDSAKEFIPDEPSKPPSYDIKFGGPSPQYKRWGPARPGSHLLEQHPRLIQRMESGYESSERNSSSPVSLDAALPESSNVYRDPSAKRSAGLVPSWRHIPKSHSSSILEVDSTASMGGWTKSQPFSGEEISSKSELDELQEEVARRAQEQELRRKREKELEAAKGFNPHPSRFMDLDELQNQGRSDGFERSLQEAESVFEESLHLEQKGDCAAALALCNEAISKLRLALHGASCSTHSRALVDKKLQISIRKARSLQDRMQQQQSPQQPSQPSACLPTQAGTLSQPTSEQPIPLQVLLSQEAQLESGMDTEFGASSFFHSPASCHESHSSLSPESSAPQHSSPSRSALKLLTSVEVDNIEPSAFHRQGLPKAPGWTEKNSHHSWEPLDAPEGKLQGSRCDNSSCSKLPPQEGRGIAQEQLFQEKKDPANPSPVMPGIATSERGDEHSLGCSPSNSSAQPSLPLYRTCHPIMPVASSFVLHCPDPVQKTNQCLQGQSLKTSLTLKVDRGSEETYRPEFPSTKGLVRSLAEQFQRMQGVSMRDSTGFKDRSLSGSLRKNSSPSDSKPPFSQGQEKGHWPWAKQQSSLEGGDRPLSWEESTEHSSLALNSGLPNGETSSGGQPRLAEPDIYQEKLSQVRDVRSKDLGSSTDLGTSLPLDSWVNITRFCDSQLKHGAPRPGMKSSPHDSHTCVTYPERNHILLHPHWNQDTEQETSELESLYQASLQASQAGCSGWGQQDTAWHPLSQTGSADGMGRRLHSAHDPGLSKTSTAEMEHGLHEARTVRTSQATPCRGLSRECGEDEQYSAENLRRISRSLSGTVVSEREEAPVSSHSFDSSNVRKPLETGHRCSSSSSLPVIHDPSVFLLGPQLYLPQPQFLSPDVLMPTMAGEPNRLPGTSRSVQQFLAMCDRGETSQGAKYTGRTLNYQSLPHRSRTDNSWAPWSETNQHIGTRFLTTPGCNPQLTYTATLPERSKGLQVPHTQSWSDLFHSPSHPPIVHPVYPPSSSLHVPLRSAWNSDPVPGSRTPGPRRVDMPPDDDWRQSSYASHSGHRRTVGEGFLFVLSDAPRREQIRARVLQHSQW
Summary of the method: as §1

USP7 = USP7 (UniProt Q93009)
Chain of USP7 (Q93009 whole entry, looked up): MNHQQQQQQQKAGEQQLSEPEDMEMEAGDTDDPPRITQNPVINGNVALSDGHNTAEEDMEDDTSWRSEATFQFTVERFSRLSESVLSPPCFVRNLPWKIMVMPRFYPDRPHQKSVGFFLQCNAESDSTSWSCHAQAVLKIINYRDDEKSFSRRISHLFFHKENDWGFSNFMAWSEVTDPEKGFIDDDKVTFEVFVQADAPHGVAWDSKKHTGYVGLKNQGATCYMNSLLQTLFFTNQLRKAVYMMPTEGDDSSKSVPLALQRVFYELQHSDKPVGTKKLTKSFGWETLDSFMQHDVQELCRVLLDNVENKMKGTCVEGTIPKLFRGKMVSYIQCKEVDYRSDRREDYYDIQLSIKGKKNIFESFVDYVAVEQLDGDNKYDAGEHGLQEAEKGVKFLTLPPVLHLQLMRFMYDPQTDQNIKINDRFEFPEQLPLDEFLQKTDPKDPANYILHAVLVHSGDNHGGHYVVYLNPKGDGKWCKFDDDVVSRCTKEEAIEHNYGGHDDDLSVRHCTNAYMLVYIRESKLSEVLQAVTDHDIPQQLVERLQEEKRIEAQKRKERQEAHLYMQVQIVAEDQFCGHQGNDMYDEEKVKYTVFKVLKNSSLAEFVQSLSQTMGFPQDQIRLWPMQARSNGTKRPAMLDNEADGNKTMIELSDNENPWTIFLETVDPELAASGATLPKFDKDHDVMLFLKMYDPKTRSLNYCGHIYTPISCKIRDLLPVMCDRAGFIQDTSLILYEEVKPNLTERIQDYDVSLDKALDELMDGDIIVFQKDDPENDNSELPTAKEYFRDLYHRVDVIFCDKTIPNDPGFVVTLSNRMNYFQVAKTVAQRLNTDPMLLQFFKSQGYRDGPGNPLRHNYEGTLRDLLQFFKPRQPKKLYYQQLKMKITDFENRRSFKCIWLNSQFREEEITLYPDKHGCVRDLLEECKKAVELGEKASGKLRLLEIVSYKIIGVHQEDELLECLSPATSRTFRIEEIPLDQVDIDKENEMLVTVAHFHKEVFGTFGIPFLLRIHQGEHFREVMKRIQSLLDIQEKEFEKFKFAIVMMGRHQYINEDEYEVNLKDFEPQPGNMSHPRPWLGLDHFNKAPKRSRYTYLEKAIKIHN
Summary of the method: as §1

USP8 = target: T5, USP8 (UniProt P40818)
T5 sequence (whole entry): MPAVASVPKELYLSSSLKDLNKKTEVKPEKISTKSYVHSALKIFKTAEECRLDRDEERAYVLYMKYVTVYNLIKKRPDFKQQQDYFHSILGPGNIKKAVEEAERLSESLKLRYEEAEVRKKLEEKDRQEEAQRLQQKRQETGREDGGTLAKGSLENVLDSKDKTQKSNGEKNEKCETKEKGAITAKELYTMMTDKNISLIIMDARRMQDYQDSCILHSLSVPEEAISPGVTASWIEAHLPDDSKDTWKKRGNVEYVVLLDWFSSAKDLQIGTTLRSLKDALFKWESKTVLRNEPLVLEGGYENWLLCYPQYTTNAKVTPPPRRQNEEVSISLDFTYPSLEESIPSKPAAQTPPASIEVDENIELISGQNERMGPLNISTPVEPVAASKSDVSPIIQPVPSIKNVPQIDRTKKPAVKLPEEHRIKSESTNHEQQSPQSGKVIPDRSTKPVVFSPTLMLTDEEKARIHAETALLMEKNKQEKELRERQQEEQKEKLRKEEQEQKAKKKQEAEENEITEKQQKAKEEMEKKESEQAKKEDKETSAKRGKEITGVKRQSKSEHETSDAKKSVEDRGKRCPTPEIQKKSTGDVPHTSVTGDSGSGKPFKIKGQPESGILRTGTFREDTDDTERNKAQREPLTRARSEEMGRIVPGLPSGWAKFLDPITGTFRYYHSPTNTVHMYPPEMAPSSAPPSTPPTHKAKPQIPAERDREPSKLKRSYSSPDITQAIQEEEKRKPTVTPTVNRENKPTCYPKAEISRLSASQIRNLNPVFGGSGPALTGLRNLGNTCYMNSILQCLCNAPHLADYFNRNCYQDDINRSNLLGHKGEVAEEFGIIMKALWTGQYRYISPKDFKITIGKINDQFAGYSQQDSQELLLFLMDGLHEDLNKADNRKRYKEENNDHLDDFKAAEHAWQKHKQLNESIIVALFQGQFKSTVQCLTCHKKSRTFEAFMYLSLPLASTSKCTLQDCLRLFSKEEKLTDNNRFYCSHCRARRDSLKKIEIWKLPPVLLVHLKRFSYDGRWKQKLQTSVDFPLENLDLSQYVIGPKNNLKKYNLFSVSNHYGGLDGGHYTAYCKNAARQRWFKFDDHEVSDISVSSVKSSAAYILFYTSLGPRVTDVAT
Summary of the method: as §1

USP9X = USP9X (UniProt Q93008)
Summary of the method: as §1

UniProt O00487 = target: UniProt O00487
Chain of UniProt O00487 (O00487 whole entry): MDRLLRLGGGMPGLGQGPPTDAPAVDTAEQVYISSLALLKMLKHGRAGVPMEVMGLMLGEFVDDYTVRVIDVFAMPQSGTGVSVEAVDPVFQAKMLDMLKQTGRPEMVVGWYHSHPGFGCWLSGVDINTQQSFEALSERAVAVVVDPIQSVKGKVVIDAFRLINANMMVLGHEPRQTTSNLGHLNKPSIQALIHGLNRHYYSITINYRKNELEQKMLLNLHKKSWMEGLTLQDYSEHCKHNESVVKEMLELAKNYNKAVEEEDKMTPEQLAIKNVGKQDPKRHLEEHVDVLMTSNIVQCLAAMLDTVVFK
Summary of the method: as §1

Measured: log2 ratio of Biotin-Ahx-Ub-VS probe labelling

O=C(CCl)NCCC1=CCCCC1
inactive: USP42 0.91 | USP46 -0.0411 | USP47 -0.145 | USP48 0.0648 | USP5 0.0523 | USP54 0.116 | USP7 -0.402 | USP8 0.244 | USP9X -0.0639 | UniProt O00487 -0.0958
